Experimental data published in PubChem BioAssay (NCATS).
Where “and” joins values, the source holds several entries; their conditions need not be identical. Equal entries are not always repeated. Results filed as inconclusive are left out. Calls of active or inactive are those of the source. Unless noted, calls come from the whole dose curve; as a rule, active = well fitted curve in the direction sought with a large enough effect; inconclusive = small, poorly fitted or top-dose-only effect, or another doubt; inactive = no such curve, though single readings can be large; an effect the other way counts as inactive or inconclusive.

Legend:
[1] = target: Cellular tumor antigen p53 (Homo sapiens) (UniProt P04637); assay: Primary qHTS for small molecule compounds that upregulate eGFP-tagged delta133p53alpha (in N-terminal) cells. (AID 2060322); conditions: NCI-H358 eGFP-delta133p53alpha fluorescence, 24 h; activation: active compounds read high;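 note: cells pre-induced with doxycycline then dosed without doxycycline; 0% = DMSO vehicle and 100% = reference activator; nearly all actives have a fitted effect of over 75% in size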
Cellular tumor antigen p53 (Homo sapiens), sequence (P04637 whole entry, looked up): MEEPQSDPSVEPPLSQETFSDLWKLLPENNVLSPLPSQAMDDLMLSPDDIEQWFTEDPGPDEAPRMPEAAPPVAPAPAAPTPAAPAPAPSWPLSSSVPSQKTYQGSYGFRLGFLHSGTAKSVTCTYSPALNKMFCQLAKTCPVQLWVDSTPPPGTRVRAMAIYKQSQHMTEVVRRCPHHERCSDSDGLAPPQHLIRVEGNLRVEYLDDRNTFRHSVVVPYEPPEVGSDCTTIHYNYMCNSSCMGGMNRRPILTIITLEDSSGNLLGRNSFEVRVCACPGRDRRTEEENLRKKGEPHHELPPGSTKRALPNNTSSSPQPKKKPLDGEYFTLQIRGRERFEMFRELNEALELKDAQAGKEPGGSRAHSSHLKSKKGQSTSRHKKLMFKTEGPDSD
Procedure, shortened: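 NCI-H358 cells pre-induced 24 h with 10 ng/ml doxycycline for eGFP-delta133p53alpha, plated dox-free and exposed 24 h at 37C to titrated compounds. Fixed, Hoechst-stained; gated GFP peak intensity by laser scanning cytometry, normalized to DMSO (0%) and 57.5 uM 5-azacytidine (100%).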

[2] = target: Cellular tumor antigen p53 (Homo sapiens) (UniProt P04637); assay: Primary qHTS for small molecule compounds that upregulate eGFP-tagged delta133p53alpha (in C-terminal) cells. (AID 2060324); conditions: NCI-H358 delta133p53alpha-eGFP (C-terminal tag), GFP fluorescence imaging, 24 h; series mostly up to 57.5 µM;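 note: 0% = DMSO wells and 100% = 57.5 µM 5-azacytidine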
Procedure, shortened: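 Concentration-response screen: compounds titrated onto pre-induced NCI-H358 D133p53a-eGFP cells, incubated one day, fixed with 3.5% PFA. Per-cell GFP peak intensity was gated, then normalized against intraplate controls.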

[3] = target: Aldehyde dehydrogenase, mitochondrial (Homo sapiens) (UniProt P05091); assay: qHTS for Inhibitors of the Aldehyde Dehydrogenase Family (ALDH2) Validation screens (AID 2061302; active = well fitted inhibition curve with a large enough effect; title and protocol of this record describe different tests;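 note: plate controls were DMSO vehicle for no effect and maximal DPI positive control response for full effect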); conditions: ALDH inhibition qHTS; series mostly up to 42.6 µM
[4] = target: Retinaldehyde dehydrogenase 3 (Homo sapiens) (UniProt P47895); assay: qHTS for Inhibitors of the Aldehyde Dehydrogenase Family (ALDH1A3) Validation screen (AID 2061312); conditions: ALDH1A3 enzyme inhibition qHTS validation, fluorescence; series mostly up to 84.7 µM; note: % is set by controls: 0 for no effect and ±100 for the full control effect; nearly all actives have a fitted effect of over 45% in size

CNCCc1cnc(CCC(c2ccccc2)c2ccccc2)[nH]1
inactive: activation [1] -38.1% | Potency [2] | Potency [3] | Potency [4]

CCCCCN(CCCCC)C(=O)C(CCC(=O)O)NC(=O)c1ccc(Cl)c(Cl)c1 (centres undefined)
inactive: activation [1] 13% and -3% | Potency [2] | Potency [3] | Potency [4]

C[C@]12CCC(=O)C=C1CC[C@@H]1[C@@H]2CC[C@@]2(C)[C@H]1CC[C@]2(O)C(=O)CO
inactive: activation [1] 12.6% and 23.7% | Potency [2] | Potency [3] | Potency [4]

CCCCCCCC/C=C\CCCCCCCC(=O)NCCc1ccc(O)c(O)c1
inactive: activation [1] 9.28% | Potency [2] | Potency [3] | Potency [4]

CC(=O)SCC[N+](C)(C)C
inactive: activation [1] -8.68% | Potency [2] | Potency [3] | Potency [4]

CN1CCN2c3ccccc3Cc3ccccc3C2C1 (centres undefined)
inactive: activation [1] -35.4% | Potency [2] | Potency [3] | Potency [4]

CCN(CC)CCOCCOC(=O)C1(c2ccccc2)CCCC1
inactive: activation [1] -17.5% and -6.79% | Potency [2] | Potency [3] | Potency [4]

C#CCn1c(=O)c2c(ncn2C)n(C)c1=O
inactive: activation [1] -14.7% | Potency [2] | Potency [3] | Potency [4]

CC(=O)O[C@H]1C[C@@H]2CC[C@@H]3[C@H](CC[C@@]4(C)[C@H]3C[C@H]([N+]3(C)CCCCC3)[C@@H]4OC(C)=O)[C@@]2(C)C[C@@H]1[N+]1(C)CCCCC1
inactive: activation [1] -16.6% | Potency [2] | Potency [3] | Potency [4]

CCC(=O)N1CCN(C(=O)c2ccccc2)CC1
inactive: activation [1] -16% | Potency [2] | Potency [3] | Potency [4]

NCCNS(=O)(=O)c1cccc2c(Cl)cccc12
inactive: activation [1] -38% | Potency [2] | Potency [3] | Potency [4]

COc1cccc(OC)c1OCCNCC1COc2ccccc2O1 (centres undefined)
inactive: activation [1] 7.71% | Potency [2] | Potency [3] | Potency [4]

CC(C)NC[C@H](O)COc1cccc2[nH]ccc12
inactive: activation [1] 15.4% | Potency [2] | Potency [3] | Potency [4]

CN[C@H](CC(=O)O)C(=O)O
inactive: activation [1] -12.8% | Potency [2] | Potency [3] | Potency [4]

CCN(CC)CCCN(c1ccccc1)C1Cc2ccccc2C1
inactive: activation [1] -2.82% and -37.7% | Potency [2] | Potency [3] | Potency [4]

CNCC[C@H](Oc1ccc(C(F)(F)F)cc1)c1ccccc1
inactive: activation [1] -46.5% | Potency [2] | Potency [3] | Potency [4]

COc1ccccc1N1CCN(CCCNc2c(C)c(=O)n(C)c(=O)n2C)CC1
inactive: activation [1] -0.789% | Potency [2] | Potency [3] | Potency [4]

O=c1[nH]c2cc(C(F)(F)F)ccc2n1-c1cc(C(F)(F)F)ccc1O
inactive: activation [1] -56.6% | Potency [2] | Potency [3] | Potency [4]

NC[C@@H]1O[C@H](c2ccccc2)Cc2c1ccc(O)c2O
inactive: activation [1] 5.43% | Potency [2] | Potency [3] | Potency [4]

C[C@](N)(Cc1ccc(O)cc1)C(=O)O
inactive: activation [1] -4.18% and 8.39% | Potency [2] | Potency [3] | Potency [4]

Nc1nc(N)c2nc(-c3ccccc3)c(N)nc2n1
inactive: activation [1] -26.6% and -1.16% | Potency [2] | Potency [3] | Potency [4]

CSC(N)=NCCC[C@H](N)C(=O)O
inactive: activation [1] 3.33% | Potency [2] | Potency [3] | Potency [4]

COc1ccc2c(c1)CCC1C2CC[C@@]2(C)C1CC[C@@H]2NCCCCCCN1C(=O)CCC1=O (some centres undefined)
inactive: activation [1] 10.7% | Potency [2] | Potency [3] | Potency [4]

Cc1nc2ccccn2c(=O)c1CCN1CCC(C(=O)c2ccc(F)cc2)CC1
inactive: activation [1] 0.565% and -12% | Potency [2] | Potency [3] | Potency [4]

CNCCCN1c2ccccc2CCc2ccccc21
inactive: activation [1] 14.2% and -26.6% | Potency [2] | Potency [3] | Potency [4]

CC[C@H](NC(=O)c1c(C)c(-c2ccccc2)nc2ccccc12)c1ccccc1
inactive: activation [1] -16.3% | Potency [2] | Potency [3] | Potency [4]

Cn1c(=O)c2[nH]c(-c3ccccc3)nc2n(C)c1=O
inactive: activation [1] -37% | Potency [2] | Potency [3] | Potency [4]

CCO/C([O-])=N/c1c[n+](N2CCOCC2)no1
inactive: activation [1] 9.21% and 19.2% | Potency [2] | Potency [3] | Potency [4]

COCCOC(=O)C1=C(C)NC(C)=C(C(=O)OC/C=C/c2ccccc2)C1c1cccc([N+](=O)[O-])c1 (centres undefined)
inactive: activation [1] 8.47% and -12.4% | Potency [2] | Potency [3] | Potency [4]

CCOC(=O)C12CC1/C(=N/O)c1ccccc1O2 (centres undefined)
inactive: activation [1] -19.2% | Potency [2] | Potency [3] | Potency [4]

CNC(=O)c1cc2c(cn1)[nH]c1ccccc12
inactive: activation [1] 11.5% | Potency [2] | Potency [3] | Potency [4]
